# An excerpt weighted towards active compounds, which were near 1.7% of everything screened.
# Y pestis TopoI: Y. pestis Topo-I inhibition via cleavage products | Y. pestis Topo-I cleavage product accumulation, plate reader | activity, % at 10 µM | 360,000 compounds, 0.064% hits | AID 504884; in the data active = activity above about 50%, passing the limit was not always enough; inconclusive = no clear call, values can overlap the other calls
# PriA SSB inh: K. pneumoniae PriA-SSBct interaction inhibition; inhibition, % at 33 µM; 430,000 compounds, 0.6% hits; AlphaScreen SSBct-PriA binding, biotinylated peptide; in the data active = inhibition mostly above about 37%, no sharp cut-off; inactive = mostly below about 20%;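 also: plate controls were negative control peptide for no effect and reference peptide for full effect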
# PrP 5UTR inh: suppresses PrP 5' UTR mRNA reporter expression; cell-based PrP 5' UTR mRNA reporter, plate reader; inhibition, % (test concentration not listed); 340,000 compounds, 0.35% hits; in the data active = inhibition above about 52%; also: 0 = median of the neutral control wells
# BJeLR viability: BJeLR cell viability loss; BJeLR (HRASV12) viability, CellTiter-Glo ATP luminescence, 48 h; inhibition, % (test concentration not listed); 300,000 compounds, 0.17% hits; AID 1554; in the data active = inhibition above about 50%; inconclusive = no clear call, values can overlap the other calls
# PfHsp40 yeast: compounds rescuing yeast from Plasmodium falciparum HSP40 toxicity; S. cerevisiae expressing PfHsp40, growth rescue, ATP luminescence; 340,000 compounds, 0.68% hits; growth rescue, % at 12.5 µM; in the data active = growth rescue above about 28%, passing the limit was not always enough; inconclusive = no clear call, values can overlap the other calls;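 also: yeast W303a lacking pdr1 and pdr3 grown in galactose medium; growth measured after three days at 30 °C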
# PrPC surface inh: cell surface PrPC inhibition, primary TR-FRET screen; TR-FRET read-out; inhibition, % at 13.8 µM; 370,000 compounds, 0.43% hits; AID 720596; in the data active = inhibition above about 24%; also: 0% = median of the test wells and 100% = reference compound wells
# PrP UTR cherry: prion 5' UTR mRNA inhibition, cherry-pick retest | 1,100 compounds, 48% hits | inhibition, % at 2.5 µM | shares compounds with PrP 5UTR inh | cell-based prion protein 5' UTR reporter, plate reader | AID 504592; in the data active = inhibition above about 54%; inconclusive = no clear call, values can overlap the other calls
# * = called active by the depositor; i = inactive; u = inconclusive; x = no result given.
SMILES,Y pestis TopoI,PriA SSB inh,PrP 5UTR inh,BJeLR viability,PfHsp40 yeast,PrPC surface inh,PrP UTR cherry
FC(F)(F)c1nc2ccccc2nc1NN=Cc1ccc(Cl)cc1,x,5,x,x,x,x,x
CCCC[C@@H](C)C[C@@H](C)C(=O)N(C)[C@@H](CC(C)C)C(=O)N[C@H](C(=O)N(C)[C@H](C(=O)N1C[C@@H](O)C[C@H]1C(=O)N1C(=O)C=C[C@@H]1C)C(C)C)C(C)OC(C)=O (stereo not given in full),2,4,85*,x,0,x,96*
O=C(NCCn1ncccc1=O)c1ccc(S(=O)(=O)N2CCCCC2)cc1,x,-26,x,x,x,x,x
Cc1ccc(S(=O)(=O)N2CCC(=O)CC2c2ccccc2)cc1 (stereo not given),-2,-12,56*,x,-1,-7,-39
Cc1ccc(NC(=O)CSc2ncc(S(=O)(=O)c3cccs3)c(N)n2)c(Br)c1,x,-6,x,x,x,x,x
c1ccc(CC2NCCc3ccccc32)cc1 (stereo not given),x,5,x,x,x,x,x
Cc1nc2cc(-c3ccccc3)sc2c(=O)n1N,13,-8,81*,79*,-1,-2,78*
Cc1nc(SCC(=O)Nc2nccs2)c(C#N)c(C)c1C,-4,-2,71*,x,-1,-3,69*
CC(=O)CSc1ncnc2scc(-c3ccc(F)cc3)c12,-3,-11,-18,-3,0,7,x
CC(C)Oc1cc(C(=O)N2CCC(N3CCCCC3)CC2)ccc1Nc1nnc(Cl)c(Nc2ccccc2S(C)(=O)=O)n1,-7,2,-13,x,0,x,x
Cc1ccc2c(CC(=O)NCc3cccnc3)cc(=O)oc2c1,x,1,x,x,x,x,x
CC(=O)c1ccc(C(=O)Nc2nnc(-c3ccc(Cl)cc3)o2)cc1,4,-15,-16,2,0,16,x
CC(C)(C)NC(=S)N1CCC(C(=O)c2ccc(Cl)cc2)CC1,-5,-9,56*,-4,-1,-1,12
COc1cc(SC)ccc1C(=O)Nc1ncc(C)s1,10,-12,74*,9,1,3,69*
O=S(=O)(Nc1ccc(-n2cccc2)cc1)c1ccc(F)cc1,-4,17,9,-1,3,14,x
O=C(NC1CC(O)C(CO)C1)c1cnn(-c2ccccc2)n1 (stereo not given),x,0,x,x,x,x,x
CN(Cc1ccccc1)C(=O)CN1CCCC1=O,4,5,6,-7,-1,-6,x
COc1ccc(Cl)cc1NC(=O)CCn1cnc2ccccc2c1=O,3,3,70*,3,-2,9,-10
O=C(NC1CCCCC1)c1csnn1,2,-16,84*,x,1,-10,-1
Cc1oc2ccc(OCc3ccc(F)cc3Cl)cc2c1C(=O)OC(C)C,x,-9,x,x,x,x,x
COc1ccc(-c2cc3nc(C)n(N)c(=O)c3s2)cc1,-3,-2,91*,99*,-7,1,92*
CCOCC(=O)NCCn1ncc2c(=O)n(Cc3ccccc3C)cnc21,x,-3,x,x,x,x,x
Cc1cc(C(=O)NC[C@H](O)c2ccoc2)c(C)o1,x,5,x,x,x,x,x
CCn1c(SCC(=O)Nc2ccc(N(C)C)cc2)nnc1-c1cccc(C)c1,5,10,64*,-4,0,1,-6
C/C=C/COC(=O)c1[nH]c2c(c1C)C(=O)CC(c1ccco1)C2 (stereo not given),-8,5,62*,38,2,8,85*
SMILES,Y pestis TopoI,PriA SSB inh,PrP 5UTR inh,BJeLR viability,PfHsp40 yeast,PrPC surface inh,PrP UTR cherry
Cc1cc(/C=C2\SC(=S)N(C)C2=O)c(C)n1-c1ccc(O)cc1,-28,3,76*,2,450*,-9,77*
COC(=O)c1cc(NC(=O)c2nccnc2C(=O)O)cc(C(=O)OC)c1,-3,-19,60*,-7,0,9,-29
Cc1ccoc1C(=O)Nc1ccc(CC(=O)O)cc1,-7,-8,64*,5,0,-5,53*
Cc1cccc2sc(N(CCCn3ccnc3)C(=O)c3ccc(Cl)s3)nc12,x,21,x,x,x,x,x
CCOc1cc(/C=N/Nc2cccc(C(=O)O)c2)ccc1OC(=O)c1ccccc1,5,x,71*,4,1,15,u
CC(=O)CCC(=O)NCCc1ccccc1F,-1,-8,85*,4,-1,-4,-8
O=C(NCCSC1CCOCC1)c1ccccc1C(F)(F)F,x,-26,x,x,x,x,x
O=c1cc(-c2ccc(O)cc2)oc2ccc3ccccc3c12,1,-18,78*,x,-1,5,73*
Cc1ccc(/C=C2/SC(=S)N(c3ccc(S(=O)(=O)Nc4nccs4)cc3)C2=O)cc1,-1,-5,83*,8,-1,-6,-35
CC12C(=O)N(c3nccs3)C(=O)C1(C)C1CCC2O1 (stereo not given),-3,5,x,x,x,-7,x
CCc1ccc(S(=O)(=O)N2CCN(c3ccc(-c4ccccc4OC)nn3)CC2)s1,x,-11,x,x,x,x,x
C/C(CC(C)C)=N/Nc1ccc([N+](=O)[O-])cc1[N+](=O)[O-],-8,x,-15,-3,2,-1,x
CCN1C=C(C(=O)c2ccccc2)C(=O)CC1,3,-23,61*,x,-2,4,0
COc1ccc(/C=N/Nc2nnc(C)n2N)cc1OC(C)=O,-9,x,-17,-2,-1,-4,x
CC(=O)OC(C)(C)/C=C/C(=O)[C@](C)(O)C1[C@H](O)C[C@@]2(C)C3CC=C4C(C[C@H](O)C(=O)C4(C)C)[C@]3(C)C(=O)C[C@]12C (stereo not given in full),6,x,84*,x,-1,x,90*
CCOc1cccc(C=NNC(=O)c2ccc3c(c2)OCCO3)c1O,x,3,x,x,x,x,x
CC1CCN(C(=O)/C(=C\c2cccs2)NC(=O)c2ccccc2)CC1,8,-14,59*,x,-1,-2,-10
Nc1ccc(-c2cc3ccccc3c(=O)o2)cc1,-12,-3,70*,x,7,-10,68*
O=c1c(SCc2cccc(Cl)c2)nccn1-c1ccc(F)cc1,x,-18,x,x,x,x,x
O=C(CSCc1cccc(CSCC(=O)Nc2ccccc2)n1)Nc1ccccc1,14,9,-3,-1,0,0,x
CCOC(=O)c1cnc(Nc2nc3ccccc3o2)nc1C,3,-14,65*,36,-3,-9,70*
Cc1ccc2nc3sc(C(=O)N4CCOCC4)c(N)c3cc2c1,6,-14,86*,1,-1,-4,69*
CCOC(=O)CC/C(C)=N\N=C1\SC(CC(=O)O)C(=O)N1c1ccccc1 (stereo not given),0,x,85*,8,2,0,-18
CCS(=O)(=O)N1CCc2ccc(N)cc2C1,x,2,x,x,x,x,x
Cc1ccc(CN2C(=O)S/C(=C\c3ccccc3OCC(=O)O)C2=O)cc1,-2,-2,81*,13,2,-7,-15
CN1c2ccccc2C(O)=C(C(=O)Nc2ccccc2)S1(=O)=O,6,3,-10,2,0,0,x
CC(C)C[C@H](NC(=O)[C@@H]1CCCN1C(=O)[C@@H](N)Cc1ccc(O)cc1)C(=O)NCC(N)=O,2,-9,84*,-2,-1,12,-7

# High-throughput results from PubChem.
